Compound activity (PubChem)
GLP1R ag: GLP-1 receptor (human) agonism. hit rate 0.007% among 380,000. HEK293 GLP-1R CRE-luciferase, luminescence, 4-6 h; cells express a hypersensitive GLP-1R form. Potency, µM (doses to about 45.6 µM), for the others: at the top dose activation, actives largely listed as activators; note: % of control where 0% means no effect
Target sequence (P43220 whole entry, looked up): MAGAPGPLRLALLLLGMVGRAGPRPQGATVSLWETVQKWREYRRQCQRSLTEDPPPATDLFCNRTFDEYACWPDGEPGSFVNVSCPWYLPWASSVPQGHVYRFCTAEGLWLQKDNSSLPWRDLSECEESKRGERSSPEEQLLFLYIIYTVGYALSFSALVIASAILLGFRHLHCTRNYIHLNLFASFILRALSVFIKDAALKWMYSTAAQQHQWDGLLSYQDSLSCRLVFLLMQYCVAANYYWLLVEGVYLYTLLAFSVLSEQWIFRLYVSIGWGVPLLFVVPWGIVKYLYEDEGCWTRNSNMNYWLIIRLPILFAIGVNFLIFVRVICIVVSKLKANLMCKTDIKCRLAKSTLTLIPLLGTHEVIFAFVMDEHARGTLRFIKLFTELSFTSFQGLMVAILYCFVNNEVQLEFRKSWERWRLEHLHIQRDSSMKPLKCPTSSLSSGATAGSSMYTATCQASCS
PTHR1 ag: agonists of human PTHR1 parathyroid hormone receptor; Q03431; Potency, µM (highest dose often 115 µM), without a hit: top-dose activation, actives largely listed as activators; hit rate 0.075% among 410,000; HEK293 GP2 PTHR1 cells, GloSensor cAMP luminescence, 1 h; note: nearly all actives have a fitted effect of over 55% in size
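HEK-293-derived GP2 cells expressing PTHR1 and a GloSensor cAMP reporter, 3,000/well, plated overnight, given luciferin plus IBMX (each 0.5 mM as added) for 1 h at 37 °C, then compound for 1 h at 37 °C. Luminescence was read after 15 min at room temperature.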
GLP1R inv ag: inverse agonists of human GLP-1 receptor; Potency, µM (top dose mostly 38.3 µM), for inactives: at the highest dose activity change, negative = inhibition, actives largely listed as inhibitors; P43220; HEK293 GLP-1R CRE-luciferase, luminescence, 24 h; GLP-1R form is constitutively active; AID 624417; hit rate 1.6% among 410,000; note: % is set by controls: 0 for no effect and ±100 for the full control effect; nearly all actives have a fitted effect of over 55% in size
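Stable HEK293 clone (constitutively active GLP-1R + cAMP-response luciferase); 200 cells/uL plated, 12 h pre-culture, compound 24 hr, 37 deg C/5% CO2; detection reagent 12 min RT; luminescence.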
HEK293 tox: cytotoxicity in counter-screen for GLP-1R inverse agonists; HEK293 cAMP-luciferase reporter cells, luminescence, 24 h; Potency, µM (series often up to 38.3 µM), for the others: top-dose activity change, negative = inhibition, usual class: inhibitors; hit rate 0.13% among 410,000; AID 624418;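 note: loss of luciferase light is scored as toxicity; % is set by controls: 0 for no effect and ±100 for the full control effect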
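Seeding density was 200 cells/uL; after overnight-length (12 h) culture, 23 nL compounds went on for 24 h at 37 °C. Readout used a luciferase detection reagent, luminescence taken after 12 min at room temperature.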
* marks the source's active call; other numbers are inactive results; i = inactive; ? = inconclusive; · = not tested or not shown; ! = repeats disagree; [ ] = dose if it differs, or a comment. Compounds with a hit are over-represented: about 1.7% of the library has one in this group of screens. Calls come from the whole dose curve; as a rule, active = well fitted curve in the direction sought with a large enough effect; inconclusive = small, poorly fitted or top-dose-only effect, or another doubt; inactive = no such curve, though single readings can be large; an effect the other way counts as inactive or inconclusive. Potency is the fitted concentration of half-maximal effect.

SMILES	GLP1R ag	PTHR1 ag	GLP1R inv ag	HEK293 tox
CC(=O)n1cc(N(C(=O)CCl)c2ccc(Cl)cc2)c2ccccc21	-8%	-32%	11µM*	?
CC(C)Oc1ccc(-c2nc3c(C#N)c[nH]n3c2NC2CCCCC2)cc1	·	i	?	0%
Cc1ccc(CN2C(=O)c3ccccc3Sc3ccc(C(=O)NCCN4CCOCC4)cc32)cc1	-6%	-13%	6.3µM*	?
CCOC(=O)c1ccccc1NS(=O)(=O)c1c(-c2ccc(C)cc2)csc1C(=O)OC	·	-32%	?	17%
CCC(C(=O)Nc1cccc(S(=O)(=O)N(C)c2ccccc2)c1)c1ccccc1 (configuration not stated)	-3%	-19%	7.1µM*	5%
CCN(CC)C(=O)C1CCN(S(=O)(=O)c2c(C)noc2/C=C/c2cccc(C)c2)CC1	9%	i	10µM*	-10%
O=C(Nc1ccc2c(c1)OCO2)c1ccc([N+](=O)[O-])cc1[N+](=O)[O-]	6%	-11%	-9%	-19%
COc1cc(C)ccc1NC(=O)Cc1csc(NC(=O)Nc2ccccc2OC)n1	2%	-18%	10µM*	?
Cc1ccc(NC(=O)Cn2cc(S(=O)(=O)Cc3ccc(F)cc3)c3ccccc32)cc1Cl	·	-21%	?	-15%
O=C(NCc1ccc(F)cc1)C1CCN(c2ncnc3c2nc2n3CCCCC2)CC1	·	-19%	9%	-8%
O=C(CSc1ccccc1)Nc1ccc(-c2nc3ccccc3[nH]2)cc1	-1%	-8%	?	-33%
CCc1ccccc1N(CC)C(=O)CCc1nc(-c2ccc(C)cc2)no1	6%	-19%	8.9µM*	2%
Cc1cccc(N(C)S(=O)(=O)c2ccc(-c3cc(C)no3)s2)c1	9%	-24%	1µM*	-11%
CCOC(=O)c1c(CC(C)C)csc1NC(=O)c1ccccc1C(=O)O	-2%	-3%	11µM*	-10%
Cc1cccc(NC(=O)N2CCc3c(sc4c3CCCC4)C2c2ccc(F)cc2)c1 (configuration not stated)	·	i	?	0%
CCc1ccccc1NC(=O)Nc1ccc2c(c1)N(CC)C(=O)c1ccccc1S2	·	-8%	5µM*	-16%
Cc1[nH]c2ccccc2c1C(c1ccccc1)c1ccc(Cl)s1 (configuration not stated)	·	-97%	10µM*	-13%
COc1ccc(-c2cnc(C)o2)cc1S(=O)(=O)Nc1ccc(OC(F)(F)F)cc1	·	i	?	-4%
CCCCN(CCCNC(=O)c1ccc2c(c1)NC(=O)CN2C)c1ccccc1	-8%	-54%	2.8µM*	-1%
Clc1ccc(Cn2c(/C=C/c3ccco3)nc3ccccc32)cc1	4%	i	?	-19%
CO[C@H]1C[C@@H]2CC[C@@H](C)[C@@](O)(O2)C(=O)C(=O)N2CCCC[C@H]2C(=O)O[C@H]([C@H](C)C[C@@H]2CC[C@@H](OCCO)[C@H](OC)C2)CC(=O)[C@H](C)/C=C(\C)[C@@H](O)[C@@H](OC)C(=O)[C@H](C)C[C@H](C)/C=C/C=C/C=C/1C	15%	·	·	·
O=C(CCS(=O)(=O)c1ccccc1)N(CCCN1CCOCC1)c1nc2c(F)cccc2s1	-29%	-22%	?	10µM*
O=C(CCc1ccc(S(=O)(=O)NC2CCCCC2)cc1)Nc1ccccc1	-4%	-12%	?	-3%
CCCNC(=O)C1CCN(Cc2cc3ccccc3n2Cc2ccccc2)CC1	·	i	?	-6%
COCCN1CCN(C(=O)C2CCC(=O)N(CCc3ccccc3)C2)CC1 (configuration not stated)	-4%	-25%	-2%	-2%
SMILES	GLP1R ag	PTHR1 ag	GLP1R inv ag	HEK293 tox
COc1cc(C)ccc1S(=O)(=O)N1CCN(C23CC4CC(CC(C4)C2)C3)CC1	0%	-33%	8%	-4%
CC(C)NC(=O)NC(=O)COC(=O)c1c2c(nc3ccccc13)CCC2	6%	-43%	10µM*	?
COc1ccccc1Oc1ccc(N2CC(C(=O)OCC(=O)c3ccccc3)CC2=O)cc1 (configuration not stated)	2%	i	-4%	-7%
COC(=O)c1cc(NC(=O)Nc2ccccc2)ccc1Cl	-9%	-7%	10µM*	-16%
Cc1c(Cl)cccc1NS(=O)(=O)c1ccc2[nH]cc(C(=O)NC3CCCC3)c(=O)c2c1	·	i	?	-22%
O=C(c1cn(-c2ccccc2)nc1-c1cccs1)N(CCO)Cc1ccccc1	17%	i	11µM*	-8%
CCCSc1cc(N2CCN(C)CC2)nc(-c2ccc(OC)cc2)n1	2%	?	8.9µM*	-1%
CCOC(=O)c1cn2nc(N3CCCC3)ccc2n1	-30%	-23%	5.6µM*	15%
O=C(Nc1ccc(F)c(F)c1)c1cc(S(=O)(=O)NC2CCCC2)ccc1F	·	i	10µM*	-3%
O=C1c2ccccc2C(=O)N1Cc1cnc(N2CCN(c3ccccc3)CC2)s1	-5%	-56%	-5%	-2%
CCn1c(SCC(=O)c2cc(C)n(-c3ccc(C(=O)OC)cc3)c2C)nnc1-c1cccnc1	-2%	-24%	11µM*	-14%
Cc1ccsc1C(=O)C1CCCN(Cc2cccn2-c2ccc(Cl)cn2)C1 (configuration not stated)	-6%	-35%	?	?
COc1ccccc1C(=O)NC(=O)COC(=O)Cc1n[nH]c(=O)c2ccccc12	1%	50µM*	39%	13%
COc1ccc(C(=O)NC(Nc2ccccc2)C(Cl)(Cl)Cl)cc1 (configuration not stated)	-5%	i	7.1µM*	-18%
COc1ccc(CNC(=O)CCc2c(C)c3cc4c(C)coc4cc3oc2=O)cc1	·	-17%	0%	13%
c1ccc(NN(Cc2ccccn2)c2ccccc2)cc1	5%	-36%	?	26%
COc1ccc(OCC(=O)c2c(O)c3ccccc3oc2=O)cc1	-8%	18µM*	0%	-1%
CC(C)c1cc2c(cc1S(=O)(=O)O)[C@@]1(C)CCC[C@@](C)(C(=O)O)[C@@H]1CC2	-5%	·	·	·
CCCCCCN1C[C@H](n2cc(COC(=O)c3ccccc3)nn2)[C@@H](O)C[C@@H]1c1ccccc1	-3%	-13%	?	5%
COc1cccc(N/C(SCc2ccccc2Cl)=C(/C#N)C(=O)NCc2cccs2)c1	-1%	-16%	-3%	12%
O=C(/C=C/c1ccccc1)OCN1C(=O)c2ccccc2C1=O	9%	i	24%	17%
O=C(Cc1ccccc1)Nc1ccccc1N1CCCC1	-2%	-23%	?	35%
NC(=S)NN=C1CCCCCCCCC1	12%	-24%	2.8µM*	4.5µM*
